Assay results reported in the supplement of paper PMC10127200.
Structures can show the parent of a compound that is named as a salt.

How the values were obtained:
Test in all cases: Euclidean distance of Cell Painting phenotypic profile (signed KS, 77 features) to DMSO centroid (dimensionless distance); 5 or 10 uM (library dependent); higher = stronger phenotypic change vs DMSO (phenoactivity)
Conditions in all cases: 48 h
786-O = test system: 786-O
Procedure, shortened: (§1)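 Library compounds were applied at 10 or 5 uM, depending on the library, with 0.1% DMSO final, for 48 h to five cancer lines and a healthy fibroblast line. After staining, cells were imaged confocally at 20X across 9 fields per well, and Harmony extracted 77 features, each scored as a signed Kolmogorov-Smirnov statistic against vehicle wells on the same plate. Phenoactivity is the Euclidean distance between each profile and the median vehicle profile, with profiles first plate-position corrected, correlation-weighted and averaged over replicates at the top dose.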

A549 = test system: A549
Procedure, shortened: as §1

FB = test system: FB
Procedure, shortened: as §1

HEPG2 = test system: HEPG2
Procedure, shortened: as §1

OVCAR4 = test system: OVCAR4
Procedure, shortened: as §1

Row | SMILES | Euclidean distance (786-O) | Euclidean distance (A549) | Euclidean distance (FB) | Euclidean distance (HEPG2) | Euclidean distance (OVCAR4)
1 | O=c1c(-c2ccc(O)cc2)coc2cc(O[C@@H]3O[C@H](CO)[C@@H](O)[C@H](O)[C@H]3O)ccc12 [Daidzin] | 0.57 | 0.784 | 0.914 | 0.745 | 1.17
2 | Cc1c(C)c2c(c(C)c1O)CC[C@@](C)(CCC[C@H](C)CCC[C@H](C)CCCC(C)C)O2 [Vitamin E] | 0.972 | 1.04 | 0.892 | 0.644 | 1.43
3 | CCC(=O)NCC[C@@H]1CCc2ccc3c(c21)CCO3 [Ramelteon] | 1.15 | 0.978 | 0.887 | 1.02 | 1.07
4 | Cn1ccnc1S [Methimazole] | 1.71 | 1.61 | 2.81 | 1.08 | 2.25
5 | CC(C)(C)[C@@H]1NC(=O)O[C@@H]2CCC[C@H]2OC/C=C/C(F)(F)c2nc3ccccc3nc2O[C@@H]2C[C@@H](C(=O)N[C@]3(C(=O)NS(=O)(=O)C4(C)CC4)C[C@H]3C(F)F)N(C2)C1=O [Glecaprevir] | 1.01 | 1.22 | 0.806 | 0.687 | 0.812
6 | N#C[C@@H]1C[C@@H]2C[C@@H]2N1C(=O)[C@@H](N)C12CC3CC(CC(O)(C3)C1)C2 [Saxagliptin hydrate] | 0.976 | 0.951 | 0.817 | 0.598 | 1.53
7 | CCN1CCCC1CNC(=O)c1cc(S(N)(=O)=O)ccc1OC (stereo not given) [Sulpiride] | 0.713 | 1.29 | 0.953 | 1.17 | 0.676
8 | CCN(CC)C(=O)c1cccnc1 [Nikethamide] | 1.44 | 1.13 | 1.17 | 0.66 | 1.38
9 | CN1CC[C@@H](NC(=O)Nc2ccc(C#N)cc2)C[C@@H]1c1nc2ccccc2[nH]1 | 2.28 | 1.79 | 3.81 | 1.1 | 1.73
10 | O=C1c2ccccc2C(=O)C1c1ccccc1 [Phenindione] | 0.966 | 1.04 | 1.16 | 0.74 | 1.1
11 | CCCCC1(COC(=O)CCC(=O)O)C(=O)N(c2ccccc2)N(c2ccccc2)C1=O [Suxibuzone] | 0.771 | 0.893 | 1.12 | 0.518 | 1.57
12 | CCOC(=O)N[C@@H]1CC[C@@H]2[C@@H](C1)C[C@H]1C(=O)O[C@H](C)[C@H]1[C@H]2/C=C/c1ccc(-c2cccc(F)c2)cn1 [Vorapaxar] | 1.81 | 1.29 | 2.37 | 1.49 | 1.31
13 | Cc1oncc1C(=O)Nc1ccc(C(F)(F)F)cc1 [Leflunomide] | 2.25 | 2.41 | 2.37 | 1.3 | 2.17
14 | Cc1cc2c(C(N)=O)cccc2n1-c1nc2c(c(NCc3ccccc3)n1)COCC2 | 6.05 | 2.9 | 7.18 | 4.68 | 3.98
15 | CSc1ccc(OCc2ncc([N+](=O)[O-])n2C)cc1 [Fexinidazole] | 1.24 | 1.03 | 0.976 | 0.857 | 1.16
16 | CC1=C(/C=C/C(C)=C/C=C/C(C)=C/C(=O)O)C(C)(C)CCC1 [Tretinoin] | 1.24 | 1.29 | 2.68 | 1.21 | 1.18
17 | CN(CCOc1ccc(NS(C)(=O)=O)cc1)CCc1ccc(NS(C)(=O)=O)cc1 [Dofetilide] | 0.968 | 1.19 | 1.24 | 0.609 | 1.02
18 | CN1CCc2nc(C(=O)N[C@@H]3C[C@@H](C(=O)N(C)C)CC[C@@H]3NC(=O)C(=O)Nc3ccc(Cl)cn3)sc2C1 [Edoxaban] | 1.02 | 0.603 | 0.835 | 0.275 | 0.602
19 | O=C(NCCN1CCOCC1)c1ccc(Cl)cc1 | 1.01 | 1.34 | 0.812 | 0.538 | 1.07
20 | Cc1ccc(C(=O)Nc2ccc(CN3CCN(C)CC3)c(C(F)(F)F)c2)cc1C#Cc1cnc2[nH]ncc2c1 [GZD824 Dimesylate] | 4.23 | 4.68 | 5.04 | 5.49 | 4.87
21 | COC(=O)OCOc1c2n(ccc1=O)N([C@@H]1c3ccccc3SCc3c1ccc(F)c3F)[C@@H]1COCCN1C2=O [Baloxavir marboxil] | 0.818 | 1.3 | 1.58 | 0.558 | 0.843
22 | CCC(NC(C)C)C(O)c1ccc(O)c(O)c1 (stereo not given) [Isoetharine Mesylate] | 0.478 | 0.789 | 1.18 | 0.832 | 1.01

Row | SMILES | Euclidean distance (786-O) | Euclidean distance (A549) | Euclidean distance (FB) | Euclidean distance (HEPG2) | Euclidean distance (OVCAR4)
23 | CN[C@@H](C)C(=O)N[C@H](C(=O)N1CCC[C@H]1c1nc(C(=O)c2ccc(F)cc2)cs1)C1CCCCC1 | 1.14 | 1.17 | 1.22 | 1.51 | 2.13
24 | COc1ccc(CN(CCN(C)C)c2ccccn2)cc1 [Pyrilamine Maleate] | 0.832 | 0.864 | 1.11 | 0.605 | 1.5
25 | Nc1ccncc1N [3.4-Diaminopyridine] | 1.58 | 1.24 | 1.38 | 0.828 | 1.15
26 | COC(=O)C[C@](O)(CCCC(C)(C)O)C(=O)O[C@@H]1C(OC)=C[C@]23CCCN2CCc2cc4c(cc2[C@H]13)OCO4 [Homoharringtonine] | 3.57 | 3.34 | 4.13 | 3.18 | 3.7
27 | CC(C(=O)O)c1ccc(-c2ccccc2)c(F)c1 (stereo not given) [Flurbiprofen] | 0.962 | 0.696 | 1.21 | 0.393 | 1.27
28 | NC(=O)c1nc(F)cnc1O [Favipiravir (T-705)] | 0.685 | 0.513 | 0.835 | 0.762 | 0.894
29 | CCc1ccc(Cc2ccc3c(c2)[C@]2(OC3)O[C@H](CO)[C@@H](O)[C@H](O)[C@H]2O)cc1 [Tofogliflozin(CSG 452)] | 1.15 | 1.03 | 0.713 | 0.386 | 1.56
30 | CN(C)CCOC(c1ccccc1)c1ccccc1 [Diphenhydramine HCl] | 0.916 | 0.411 | 0.777 | 0.793 | 0.518
31 | O=c1[nH]nc2c3c(cccc13)N=C(CN1Cc3ccccc3C1)N2 | 0.985 | 1.29 | 1.31 | 2.35 | 1.42
32 | CNCCCC1c2ccccc2C=Cc2ccccc21 [Protriptyline hydrochloride] | 1.15 | 0.784 | 1.82 | 1.74 | 0.952
33 | CC(C)(C)CC(C)(C)c1ccc(O)c(Cc2ccc(Cl)cc2Cl)c1 [Clofoctol] | 1.64 | 1.84 | 1.21 | 0.886 | 1.7
34 | CCOC(=O)[C@H](CCc1ccccc1)N[C@H]1CCc2ccccc2N(CC(=O)O)C1=O [Benazepril] | 0.912 | 0.486 | 0.851 | 0.54 | 1.04
35 | C[C@]12C=CC(=O)C=C1CC[C@@H]1[C@@H]2C(=O)C[C@@]2(C)[C@H]1CC[C@]2(O)C(=O)CO [Prednisone] | 2.09 | 2.37 | 2.39 | 1.49 | 2.03
36 | Cc1cccn2c(=O)c(-c3nnn[nH]3)cnc12 [Pemirolast potassium] | 1.31 | 0.747 | 0.893 | 0.682 | 1.05
37 | Cc1c(OCC(F)(F)F)ccnc1C[S+]([O-])c1nc2ccccc2[nH]1 (stereo not given) [Lansoprazole] | 1.16 | 2.3 | 0.815 | 1.08 | 0.948
38 | NS(=O)(=O)c1cc2c(cc1Cl)NC(C(Cl)Cl)NS2(=O)=O (stereo not given) [Trichlormethiazide] | 1.14 | 0.794 | 0.859 | 0.531 | 0.98
39 | CN(C(=O)c1ccc(F)cc1C(F)(F)F)C1CCN(c2nnc(-c3ccnn3C)c3ccccc23)CC1 | 1.45 | 0.959 | 1.03 | 1 | 1.53
40 | CN1CCN(C(c2ccccc2)c2ccccc2)CC1 [Cyclizine 2HCl] | 1.05 | 0.919 | 1.58 | 0.689 | 1.37
41 | CC(C)n1c(/C=C/C(O)CC(O)CC(=O)O)c(-c2ccc(F)cc2)c2ccccc21 (stereo not given) [Fluvastatin Sodium] | 3.02 | 2.4 | 3.84 | 1.86 | 2.29
42 | O=C(CCCN1CCC(O)(c2ccc(Cl)cc2)CC1)c1ccc(F)cc1 [Haloperidol] | 1.27 | 0.777 | 1.09 | 1.04 | 1.95
43 | Nc1nc2cc(-c3ccc4ncc(C(=O)N5CCOCC5)n4c3)ccc2o1 [Serabelisib (INK-1117.MLN-1117.TAK-117)] | 1.02 | 1.76 | 2.6 | 1.39 | 1.61
